Experimental data taken from PubChem BioAssay (Tox21).
Inconclusive results are not listed. The source made the active and inactive calls. Unless noted, calls follow the shape of the dose curve; as a rule, active = well fitted curve in the direction sought with a large enough effect in the repeat runs; inconclusive = weak or mixed curves; inactive = no such curve, though single readings can be large; an effect the other way counts as inactive or inconclusive.

Experiments:
[1] = qHTS RealTime-Glo MT Cell Viability Assay in HEK293 cells - 24 hour (AID 1224886); also: nearly all actives have a fitted effect of over 50% in size; also: potency is read from the fitted curve at half-maximal effect; as to activity change, negative = cytotoxicity: top concentration of the series differs between compounds
Procedure, shortened: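 Tox21 10K qHTS, HEK293, 600 cells/well, RealTime-Glo reagent co-dispensed with cells; 5 h preincubation, compound by pintool, 37 C, luminescence at 0–40 h.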

[2] = qHTS RealTime-Glo MT Cell Viability Assay in HEK293 cells - 8 hour (AID 1224887); also: nearly all actives have a fitted effect of over 50% in size; also: potency is read from the fitted curve at half-maximal effect; as to activity change, negative = cytotoxicity: top concentration of the series differs between compounds
Procedure, shortened: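 HEK293 + NanoLuc + prosubstrate, 600 cells/well; 5 h, 37 C/5% CO2; compound 23 nL in DMSO by pintool; 37 C; luminescence read at 0, 8, 16, 24, 32 and 40 h time points.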

[3] = A CellTox Green Cytotoxicity Assay to monitor cytotoxicity in HEK293 cells - 16 hour (AID 1224888); also: nearly all actives have a fitted effect of over 35% in size; also: potency is read from the fitted curve at half-maximal effect
Procedure, shortened: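 Tox21 screen in HEK293: membrane-impermeant cyanine dye fluoresces on binding dead-cell DNA; compound pinned 5 h post-seeding, plates held at 37 C, signal read repeatedly through 40 h.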

[4] = qHTS RealTime-Glo MT Cell Viability Assay in HepG2 cells - 0 hour (AID 1224889); also: nearly all actives have a fitted effect of over 50% in size
Procedure, shortened: (§1)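 Cells + NanoLuc/prosubstrate dispensed (600 cells/well) → 5 h at 37 C/5% CO2 → compounds in DMSO transferred → 40 h incubation at 37 C, luminescence read at 0, 8, 16, 24, 32, 40 h.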

[5] = A CellTox Green Cytotoxicity Assay to monitor cytotoxicity in HepG2 cells - 8 hour (AID 1224890); also: nearly all actives have a fitted effect of over 45% in size; also: potency is read from the fitted curve at half-maximal effect
Procedure, shortened: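 Measurements at 0, 8, 16, 24, 32 and 40 h of treatment captured CellTox Green fluorescence in HepG2 cells that had been co-plated with reagent and preincubated 5 h at 37 C/5% CO2.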

[6] = qHTS assay to identify small molecule antagonists of the estrogen receptor alpha (ER-alpha) signaling pathway using the BG1 cell line in the presence of 0.1 nM 17-beta-estradiol - cell viability counter screen (AID 1259241); also: nearly all actives have a fitted effect of over 40% in size
Procedure, shortened: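 The cell line endogenously expresses full-length ER-alpha and carries four EREs driving luciferase. Cells are cultured 5 days hormone-free, treated 22 hr with compounds and 0.1 nM estradiol, then viability is read by fluorescence.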

[7] = qHTS assay to identify small molecule antagonists of the androgen receptor (AR) signaling pathway using the MDA cell line in the presence of 0.5 nM R1881 - cell viability counter screen (AID 1259242); also: nearly all actives have a fitted effect of over 45% in size; also: potency is read from the fitted curve at half-maximal effect
Procedure, shortened: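 Concentration-response screen of compounds for toxicity in MDA-kb2 reporter cells: 16 hr at 37C with 0.5 nM R1881, endpoint live-cell protease fluorescence measured in the reporter wells.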

[8] = target: Androgen receptor (Homo sapiens) (UniProt P10275); assay: qHTS assay to identify small molecule antagonists of the androgen receptor (AR) signaling pathway using the MDA cell line in the presence of 0.5 nM R1881 (AID 1259243); also: nearly all actives have a fitted effect of over 50% in size; also: potency is read from the fitted curve at half-maximal effect
Procedure, shortened: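 With R1881 held at 0.5 nM (final), compound effects on MMTV-luciferase expression in MDA-kb2 cells were scored by luminescence after a 16 hr, 37C incubation.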

[9] = target: Estrogen receptor (Homo sapiens) (UniProt P03372); assay: qHTS assay to identify small molecule antagonists of the estrogen receptor alpha (ER-alpha) signaling pathway using the BG1 cell line in the presence of 0.1 nM 17-beta-estradiol (AID 1259244); also: nearly all actives have a fitted effect of over 50% in size
Procedure, shortened: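 Compounds were tested against 0.1 nM (final) 17beta-estradiol in VM7Luc4E2 cells, which express full-length ER-alpha and an ERE-luciferase reporter; luminescence was recorded following 22 h exposure.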

[10] = qHTS assay to identify small molecule HDAC inhibitors - cell viability counter screen (AID 1259365)
Procedure, shortened: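 Viability readout: CellTiter-Glo luminescence. Wild-type HCT-116 cells, 2hr compound treatment following overnight attachment at 37 C.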

[11] = qHTS assay to identify small molecule agonists of the sonic hedgehog signaling (Shh) pathway - cell viability counter screen (AID 1259366); also: nearly all actives have a fitted effect of over 50% in size; also: potency is read from the fitted curve at half-maximal effect
Procedure, shortened: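 Viability measured fluorometrically (CellTiter-Fluor, 1hr, 37C) in 3T3 Gli1-Luc reporter cells after 23hr compound exposure within a 24hr incubation at 37C/5% CO2.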

[12] = qHTS assay to identify small molecule antagonists of the sonic hedgehog signaling (Shh) pathway - cell viability counter screen (AID 1259367); also: nearly all actives have a fitted effect of over 55% in size; also: potency is read from the fitted curve at half-maximal effect
Procedure, shortened: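 Cytotoxicity was assessed in parallel with Shh reporter activity by measuring live-cell protease fluorescence (CellTiter-Fluor) in NIH/3T3 cells stably carrying Gli1-Luc, treated with compound under conditioned medium stimulation for 23 hr plus 1 hr reagent incubation.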

[13] = qHTS assay to identify small molecule agonists of the sonic hedgehog signaling (Shh) pathway (AID 1259368; calls by dose curve;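 also: NIH/3T3-derived 3T3Gli1-Luc cells carrying a stable Gli1-driven firefly luciferase reporter; series mostly up to about 92 µM; nearly all actives have a fitted effect of over 15% in size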)
Procedure, shortened: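 Hedgehog pathway agonism scored by increased firefly luciferase luminescence in 3T3Gli1-Luc cells treated 24 hr at 37 C; detection used a 30 min room-temperature reagent incubation.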

[14] = qHTS assay to identify small molecule agonists of the androgen receptor (AR) signaling pathway in the presence of an antagonist - cell viability counter screen (AID 1259379);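 also: MDA-kb2 human breast cancer cells carrying an MMTV luciferase reporter; series mostly up to about 92 µM; nearly all actives have a fitted effect of over 25% in size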
Procedure, shortened: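 MDA-kb2 viability measured by CellTiter-Fluor fluorescence in the same wells as the luciferase signal; nilutamide 3.0uM final; 15-point compound titration; 16 hr at 37C.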

[15] = qHTS assay to identify small molecule HDAC inhibitors (AID 1259364);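 also: wild-type HCT-116 cells with endogenous class I/II HDAC activity; top concentration of the series differs between compounds; nearly all actives have a fitted effect of over 45% in size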
Procedure, shortened: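 Screening used wild-type human colon HCT-116 cells incubated overnight, dosed with compounds for 2 hours, and assayed with a homogeneous luminogenic HDAC I/II reagent for 30 minutes at room temperature.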

[16] = qHTS assay to identify small molecule antagonists of the sonic hedgehog signaling (Shh) pathway (AID 1259369; calls by dose curve; also: nearly all actives have a fitted effect of over 45% in size; also: potency is read from the fitted curve at half-maximal effect)
Procedure, shortened: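 NIH/3T3 stable Gli1-Luc clone, 2,000 cells/well, 4hr settle; cpd + conditioned medium 24hr; Luc reagent 30min RT; luminescence.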

[17] = target: Estrogen receptor beta (Homo sapiens) (UniProt Q92731); assay: qHTS assay to identify small molecule antagonists of the estrogen receptor beta (ER-beta) signaling pathway (AID 1259378; active = well fitted inhibition curve with a large enough effect in the signal ratio in the repeat runs, not every such curve was filed as active; the % refers to the signal ratio)
Procedure, shortened: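 ER-beta-UAS-bla HEK293T (GripTite) cells in 2% charcoal-stripped FBS medium were preincubated 6 hr at 37C, dosed with compound, then stimulated with 1 nM E2 (final) for 16 hr; beta-lactamase reporter read by B/G FRET fluorescence after 2 hr substrate loading.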

[18] = qHTS RealTime-Glo MT Cell Viability Assay in HepG2 cells - 16 hour (AID 1224885); also: nearly all actives have a fitted effect of over 50% in size
Procedure, shortened: as §1

[19] = qHTS assay to identify small molecule phospholipidosis (PLD) inducers (AID 1259344; active = well fitted curve in the direction sought with a large enough effect; an effect the other way counts as inactive or inconclusive)
Procedure, shortened: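 Cells (HepG2, 900 per well) attach for 4 h, receive LipidTOX Red and compound together, incubate 24 h at 37 C, are fixed 30 min with paraformaldehyde/Hoechst, then imaged at one site per well.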

[20] = target: Estrogen receptor beta (Homo sapiens) (UniProt Q92731); assay: qHTS assay to identify small molecule agonists of the estrogen receptor beta (ER-beta) signaling pathway (AID 1259377; active = well fitted activation curve with a large enough effect in the signal ratio in the repeat runs, not every such curve was filed as active; the % refers to the signal ratio)
Procedure, shortened: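 A UAS-controlled beta-lactamase reporter in ER-beta-UAS-bla HEK293T cells reports receptor activation. Compounds act for 16 hr at 37C in 2% charcoal-stripped serum, and a FRET substrate is read by fluorescence after 2 hours.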
% is scaled to controls: 0 for no effect and ±100 for the full control effect.

Chain of Androgen receptor (Homo sapiens) (P10275 whole entry, looked up): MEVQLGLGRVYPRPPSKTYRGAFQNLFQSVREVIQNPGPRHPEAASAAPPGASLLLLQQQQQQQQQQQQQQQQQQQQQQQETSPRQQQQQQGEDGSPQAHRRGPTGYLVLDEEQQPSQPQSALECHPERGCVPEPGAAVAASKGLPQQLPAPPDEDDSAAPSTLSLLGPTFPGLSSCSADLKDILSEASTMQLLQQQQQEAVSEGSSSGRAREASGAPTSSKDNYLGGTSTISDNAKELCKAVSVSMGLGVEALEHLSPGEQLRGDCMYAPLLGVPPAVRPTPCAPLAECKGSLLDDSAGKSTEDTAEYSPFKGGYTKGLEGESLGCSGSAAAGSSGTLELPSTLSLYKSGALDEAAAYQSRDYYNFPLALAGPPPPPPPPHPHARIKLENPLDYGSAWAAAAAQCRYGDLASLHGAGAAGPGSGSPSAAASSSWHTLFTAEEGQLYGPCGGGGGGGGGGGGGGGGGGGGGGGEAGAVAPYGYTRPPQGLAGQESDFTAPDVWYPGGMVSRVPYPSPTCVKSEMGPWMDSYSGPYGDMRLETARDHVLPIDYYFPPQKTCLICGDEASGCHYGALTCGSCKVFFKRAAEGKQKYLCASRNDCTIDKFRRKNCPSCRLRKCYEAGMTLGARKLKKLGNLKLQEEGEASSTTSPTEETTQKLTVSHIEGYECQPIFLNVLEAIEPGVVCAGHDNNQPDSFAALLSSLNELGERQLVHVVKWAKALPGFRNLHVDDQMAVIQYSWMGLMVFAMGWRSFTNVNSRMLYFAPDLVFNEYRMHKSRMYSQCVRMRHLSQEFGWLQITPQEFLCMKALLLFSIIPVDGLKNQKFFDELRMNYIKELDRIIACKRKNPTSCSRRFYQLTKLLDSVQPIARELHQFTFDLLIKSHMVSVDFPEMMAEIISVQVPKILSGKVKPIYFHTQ
Chain of Estrogen receptor beta (Homo sapiens) (Q92731 whole entry, looked up): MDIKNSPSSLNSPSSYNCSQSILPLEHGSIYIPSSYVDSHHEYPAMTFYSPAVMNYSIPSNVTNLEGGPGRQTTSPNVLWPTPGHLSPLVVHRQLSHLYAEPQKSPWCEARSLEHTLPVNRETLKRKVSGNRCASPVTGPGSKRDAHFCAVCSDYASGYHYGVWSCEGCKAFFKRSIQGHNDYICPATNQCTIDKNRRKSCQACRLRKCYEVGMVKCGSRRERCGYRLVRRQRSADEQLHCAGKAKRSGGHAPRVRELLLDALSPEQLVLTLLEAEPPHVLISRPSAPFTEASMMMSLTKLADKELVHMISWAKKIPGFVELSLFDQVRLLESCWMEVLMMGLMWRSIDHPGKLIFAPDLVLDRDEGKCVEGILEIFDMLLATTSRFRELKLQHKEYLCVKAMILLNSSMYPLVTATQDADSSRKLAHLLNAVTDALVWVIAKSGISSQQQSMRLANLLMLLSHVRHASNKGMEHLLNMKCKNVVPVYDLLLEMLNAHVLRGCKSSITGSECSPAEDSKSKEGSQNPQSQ
Chain of Estrogen receptor (Homo sapiens) (P03372 whole entry, looked up): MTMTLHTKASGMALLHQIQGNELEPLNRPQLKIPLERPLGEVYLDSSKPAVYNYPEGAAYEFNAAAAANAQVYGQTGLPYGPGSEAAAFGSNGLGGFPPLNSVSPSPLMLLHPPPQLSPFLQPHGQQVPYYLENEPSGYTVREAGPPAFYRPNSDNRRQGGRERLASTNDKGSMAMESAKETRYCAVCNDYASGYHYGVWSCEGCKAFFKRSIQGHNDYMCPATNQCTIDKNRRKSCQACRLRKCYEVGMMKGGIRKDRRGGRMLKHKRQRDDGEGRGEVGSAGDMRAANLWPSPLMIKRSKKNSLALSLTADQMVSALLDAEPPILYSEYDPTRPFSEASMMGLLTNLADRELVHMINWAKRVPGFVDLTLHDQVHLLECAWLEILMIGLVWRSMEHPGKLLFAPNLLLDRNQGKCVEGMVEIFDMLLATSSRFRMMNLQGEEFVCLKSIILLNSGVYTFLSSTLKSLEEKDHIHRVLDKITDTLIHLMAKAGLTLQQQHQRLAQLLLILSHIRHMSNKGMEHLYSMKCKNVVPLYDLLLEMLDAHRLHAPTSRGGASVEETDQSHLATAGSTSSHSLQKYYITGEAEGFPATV

N#Cc1ccc(C/C(=N/NC(=O)Nc2ccc(OC(F)(F)F)cc2)c2cccc(C(F)(F)F)c2)cc1
inactive: Potency [1] | Potency [2] | Potency [3] | Potency [4] | Potency [5] | Potency [6] | Potency [7] | Potency [8] | Potency [9] | Potency [10] | Potency [11] | Potency [12] | Potency [13] | Potency [14]

Cc1cc(Br)ccc1NC(=O)CCl
inactive: Potency [3] | Potency [4] | Potency [5] | Potency [9] | Potency [15] | Potency [10]
active: Potency [1] 30.9 µM | Potency [2] 24.5 µM | Potency [7] 48.6 µM | Potency [11] 9.69 µM | Potency [12] 19.3 µM | Potency [16] 4.33 µM

Nc1cc([N+](=O)[O-])ccc1Cl
inactive: Potency [1] | Potency [2] | Potency [3] | Potency [4] | Potency [5] | Potency [6] | Potency [7] | Potency [15] | Potency [10] | Potency [11] | Potency [12] | Potency [16] | Potency [17]

CC/C(=C(/c1ccc(O)cc1)c1ccc(OCCN(C)C)cc1)c1ccccc1
inactive: Potency [4] | Potency [6] | Potency [15] | Potency [13]
active: Potency [1] 10.2 µM | Potency [2] 14.4 µM | Potency [3] 28.8 µM | Potency [5] 32.3 µM | Potency [7] 40.3 µM | Potency [8] 32 µM | Potency [11] 18 µM | Potency [12] 18 µM | Potency [16] 14.3 µM

C[C@H]1O[C@@H](O[C@H]2CC[C@@]3(C)[C@H](CC[C@@H]4[C@@H]3C[C@@H](O)[C@]3(C)[C@@H](C5=CC(=O)OC5)CC[C@]43O)C2)C[C@H](O)[C@@H]1O[C@H]1C[C@H](O)[C@H](O[C@H]2C[C@H](O)[C@H](O[C@@H]3O[C@H](CO)[C@@H](O)[C@H](O)[C@H]3O)[C@@H](C)O2)[C@@H](C)O1
inactive: Potency [2] | Potency [3] | Potency [4] | Potency [5] | Potency [6] | Potency [7] | Potency [8] | Potency [9] | Potency [10] | Potency [11] | Potency [12] | Potency [13] | Potency [16]
active: Potency [1] 0.268 µM

CC/C=C(\C)C=O
inactive: Potency [1] | Potency [2] | Potency [3] | Potency [4] | Potency [5] | Potency [6] | Potency [7] | Potency [9] | Potency [15] | Potency [10] | Potency [11] | Potency [12] | Potency [13] | Potency [16] | Potency [14]

COc1cc2ncnc(Nc3cccc(Cl)c3)c2cc1OC
inactive: activity change, negative = cytotoxicity [1] -2.37% [at 15.8 µM] | activity change, negative = cytotoxicity [2] -3.64% [at 15.8 µM] | activity change [3] -3.26% [at 15.8 µM, hits give high values] | activity change, negative = cytotoxicity [4] -27.3% [at 15.8 µM] | cytotoxicity increase [5] -18% [at 15.8 µM] | activity change, negative = cytotoxicity [6] -7.05% [at 19 µM] | viability change, negative = cytotoxic [7] -6.19% [at 19 µM] | activity, negative = inhibition [8] 23.3% [at 19 µM] | activity change, negative = inhibition [15] -7.18% [at 19 µM] | activity change, negative = cytotoxicity [10] 2.53% [at 19 µM] | viability change, negative = cytotoxic [12] -19.1% [at 19 µM] | activity change [13] -3.79% [at 18.9 µM, hits give high values] | activity, negative = inhibition [17] -15.9% [at 19 µM]

O=C(N[C@H](CO)[C@H](O)c1ccc([N+](=O)[O-])cc1)C(Cl)Cl
inactive: Potency [18] | Potency [3] | Potency [4] | Potency [5] | Potency [7] | Potency [9] | Potency [19] | Potency [15] | Potency [10] | Potency [11] | Potency [12] | Potency [13] | Potency [16] | Potency [14]

CCOC(=O)[C@H](O)[C@@H](O)C(=O)OCC
inactive: Potency [1] | Potency [2] | Potency [3] | Potency [4] | Potency [5] | Potency [7] | Potency [8] | Potency [9] | Potency [15] | Potency [10] | Potency [11] | Potency [12] | Potency [13] | Potency [16] | Potency [17] | Potency [14]

CCCCCCCCc1ccc(Nc2ccc(CCCCCCCC)cc2)cc1
inactive: Potency [1] | Potency [2] | Potency [3] | Potency [4] | Potency [5] | Potency [7] | Potency [8] | Potency [9] | Potency [10] | Potency [11] | Potency [12] | Potency [13] | Potency [16] | outcome [20] | Potency [17] | Potency [14]

C=Cc1ccc(O)c(OC)c1
active: Potency [11] 54.5 µM | Potency [12] 27.3 µM | Potency [16] 13.7 µM
inactive: Potency [1] | Potency [2] | Potency [3] | Potency [4] | Potency [5] | Potency [6] | Potency [7] | Potency [15] | Potency [10] | Potency [13] | Potency [17] | Potency [14]

CC(Cc1ccc(O)c(O)c1)C(C)Cc1ccc(O)c(O)c1 (centres undefined)
inactive: Potency [3] | Potency [4] | Potency [6] | Potency [7] | Potency [9] | Potency [10] | Potency [13]
active: Potency [1] 34.7 µM | Potency [2] 43.6 µM | Potency [16] 13.7 µM

O=[N+]([O-])c1ccc(CO)cc1
inactive: Potency [1] | Potency [2] | Potency [3] | Potency [4] | Potency [5] | Potency [6] | Potency [7] | Potency [8] | Potency [9] | Potency [10] | Potency [11] | Potency [12] | Potency [13] | Potency [16] | outcome [20] | Potency [17] | Potency [14]

O=C1c2ccccc2C(=O)c2c(Cl)cccc21
inactive: Potency [18] | Potency [3] | Potency [4] | Potency [5] | Potency [6] | Potency [7] | Potency [9] | Potency [10] | Potency [11] | Potency [12] | Potency [13] | Potency [16]
